# From PubChem
# S16 F2sN tox = S16 Schwann cell cytotoxicity; 43,000 compounds, 0.48% hits; AID 1508642; S16 Pmp22-F2sN Schwann cells viability, CellTiter-Glo, 24 h; Potency, µM (top dose mostly 57.5 µM), actives largely listed as cytotoxic; also: nearly all actives have a fitted effect of over 65% in size
#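 S16 Pmp22-F2sN Schwann cells (500-1,000/well) in phenol-red-free DMEM with 10% FBS received 23 nL compound by pin tool for 24 h at 37 °C. Viability was then read as CellTiter-Glo luminescence after 15 min at room temperature.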
# PMP22 txn = PMP22 gene transcription modulation; S16 Pmp22-F2sN Schwann cells, FLuc/NLuc coincidence luminescence, 24 h; Potency, µM (series often up to 57.5 µM), most hits filed as inhibitors; 43,000 compounds, 2% hits; AID 1508649; active = clear falling dose curves in both reporters; inconclusive = both reporters move, but less clearly or upward; inactive = either reporter flat; the % is the NLuc reporter signal
#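 S16 Schwann cells carrying FLuc/NLuc coincidence reporter in the Pmp22 3' UTR treated with compound 24 h at 37C; FLuc then NLuc luminescence read sequentially by dual-luciferase reagents.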
# p53null 39C kill = kills p53 null cells at the nonpermissive temperature; H1299 p53-null (neo) cells, 39C, ATPlite viability, 24 h; Potency, µM (titrated, usually from 46.1 µM), most hits filed as cytotoxic; 55,000 compounds, 0.97% hits; AID 904; also: nearly all actives have a fitted effect of over 50% in size
#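 Following overnight plating at 37C (600 cells/well), H1299-neo or H1299-p53A138V cells are dosed up to 46 uM. Incubation lasts 24 hr at 39C before ATP detection.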
# OvCa metastasis = blocks SKOV3ip1 adhesion and invasion in omental model; SKOV3ip1-GFP adhesion/invasion on 3D omental model, fluorescence; Potency, µM (doses to about 45.8 µM), usual class: inhibitors; 46,000 compounds, 0.1% hits; also: nearly all actives have a fitted effect of over 65% in size
#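 A 3D layer of primary human omental fibroblasts, mesothelial cells, fibronectin and collagen I, grown 48 hr, received SKOV3ip1-GFP cells in serum-free medium plus compounds at 0.36-46 umol/L. After 2 hr RT and 16 hr 37 C, fixed adherent GFP cells were counted; normalized to DMSO and tomatine.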
# mTORC1 inh = inhibitors of mTORC1 signaling in Tsc2-/- p53-/- MEF cells; Potency, µM (doses to about 38.3 µM), hits mostly inhibitors; Tsc2-/- p53-/- MEF, phospho-rpS6 immunofluorescence/PI, 24 h; 44,000 compounds, 0.78% hits; also: nearly all actives have a fitted effect of over 50% in size
#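 Plate MEFs (Tsc2-/-, p53-/-, empty vector) in DMEM/10% FBS; after 24 h add compound, incubate 24 h at 37 degree Celsius; fix in PFA/TX-100, block, stain phospho-rpS6 and 10 uM PI; scan at 488 nm; report % positive cells.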
# p53null 32C tox = selectivity test: cytotoxicity in p53 null cells, permissive temperature. H1299-neo p53 null cells, ATP luminescence, 24 h, 32C. Potency, µM (top dose mostly 46.1 µM), most hits filed as cytotoxic. 55,000 compounds, 0.62% hits. AID 903; also: nearly all actives have a fitted effect of over 55% in size
#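 AC50 values derive from Hill modelling of qHTS concentration-response data (up to 46 uM) in H1299-neo cells. Cells were treated 24 h at 32C following overnight attachment at 37C; viability was read as cellular ATP.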
# NLuc sat counter = counter-screen for PMP22 expression modulators: NanoLuc inhibition, saturating substrate. shares compounds with PMP22 txn. 690 compounds, 4% hits. Potency, µM (top dose mostly 57.5 µM), hits mostly inhibitors. Secreted NLuc enzyme (filtered S16 cell medium), Nano-Glo luminescence
# NLuc Km ctr = NanoLuc inhibition at Km substrate, PMP22 artifact check; shares compounds with PMP22 txn; secreted NLuc enzyme, coelenterazine luminescence, Km conditions; Potency, µM (series often up to 57.5 µM), usual class: inhibitors; 690 compounds, 5% hits
# FLuc ctr PMP22 = inhibits firefly luciferase, PMP22 counter-screen | shares compounds with PMP22 txn | purified P. pyralis FLuc, luminescence, 10 min | Potency, µM (series often up to 57.5 µM), actives largely listed as inhibitors | 690 tested, under 10 active | AID 1508640
# Target sequence (P08659 whole entry, looked up): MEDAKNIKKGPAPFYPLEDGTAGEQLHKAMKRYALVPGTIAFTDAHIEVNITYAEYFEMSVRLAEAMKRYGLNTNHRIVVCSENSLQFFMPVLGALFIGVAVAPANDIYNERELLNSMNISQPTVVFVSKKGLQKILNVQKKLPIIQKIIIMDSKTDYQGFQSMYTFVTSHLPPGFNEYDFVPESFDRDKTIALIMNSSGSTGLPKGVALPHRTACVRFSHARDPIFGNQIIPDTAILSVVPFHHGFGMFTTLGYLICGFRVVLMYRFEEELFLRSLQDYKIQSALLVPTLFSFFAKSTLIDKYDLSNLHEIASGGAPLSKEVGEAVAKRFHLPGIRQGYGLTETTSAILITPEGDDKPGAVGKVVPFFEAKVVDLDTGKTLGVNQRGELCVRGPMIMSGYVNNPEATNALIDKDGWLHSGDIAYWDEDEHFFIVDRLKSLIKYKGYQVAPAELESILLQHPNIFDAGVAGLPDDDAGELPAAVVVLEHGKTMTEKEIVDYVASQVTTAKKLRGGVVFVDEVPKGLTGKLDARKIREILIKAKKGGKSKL
# S16 viab conf = confirmation of cytotoxicity in S16 Pmp22-F2sN Schwann cells (luciferase reporters placed in the Pmp22 gene); shares compounds with PMP22 txn; S16 Schwann cells viability, CellTiter-Glo ATP luminescence, 24 h; Potency, µM (series often up to 57.5 µM), actives largely listed as cytotoxic; 690 compounds, 7% hits; AID 1508641
# PMP22 txn conf = PMP22 transcription modulation, confirmatory | shares compounds with PMP22 txn | S16 Schwann cells Pmp22-F2sN, dual luciferase, 24 h | Potency, µM (top dose mostly 57.5 µM), usual class: inhibitors | 690 compounds, 22% hits; active = clear falling dose curves in both reporters; inconclusive = both reporters move, but less clearly or upward; inactive = either reporter flat; the % is the FLuc reporter signal
# PMP22 prot conf = confirmation of modulators of rat PMP22 protein expression; shares compounds with PMP22 txn; S16 Schwann cells Pmp22-HiBiT, luminescence, 48 h; Potency, µM (titrated, usually from 27.9 µM), hits mostly inhibitors; 95 tested, under 10 active; AID 1508647
# Target sequence (P25094 whole entry, looked up): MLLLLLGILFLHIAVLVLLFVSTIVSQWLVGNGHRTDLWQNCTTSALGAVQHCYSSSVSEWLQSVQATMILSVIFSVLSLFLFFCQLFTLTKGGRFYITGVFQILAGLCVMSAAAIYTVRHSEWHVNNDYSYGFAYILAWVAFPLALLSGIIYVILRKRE
# Numbers stand for hits; . = inactive; ? = inconclusive; / = not tested or not shown. A selection: hits, their analogues and other compounds. The true share with any hit is near 3.1%. Unless noted, calls follow the shape of the dose curve; as a rule, active = well fitted curve in the direction sought with a large enough effect; inconclusive = small, poorly fitted or top-dose-only effect, or another doubt; inactive = no such curve, though single readings can be large; an effect the other way counts as inactive or inconclusive.
SMILES,S16 F2sN tox,PMP22 txn,p53null 39C kill,OvCa metastasis,mTORC1 inh,p53null 32C tox,NLuc sat counter,NLuc Km ctr,FLuc ctr PMP22,S16 viab conf,PMP22 txn conf,others
CC1=Nc2cc(C(=O)NC3CCCC3)ccc2Sc2ccc(C)cc21,.,7.8µM,?,.,?,.,.,.,.,.,?,
CN(C)CCNC(=O)c1ccc(-n2c(-c3ccccc3)cc3c2CCCC3)cc1,.,20µM,.,.,?,.,.,.,.,?,?,
CCOC(=O)c1c(NC(=O)COc2ccc(Br)cc2)sc(C(C)=O)c1C,.,2.1µM,.,.,.,.,.,.,.,.,.,
Cc1ccc(CNC(=O)c2nc(S(=O)(=O)Cc3ccc(C)cc3)ncc2Cl)cc1,?,10µM,?,.,.,.,.,.,.,.,17µM,PMP22 prot conf=.
COCCCNC(=O)c1ccc(-n2c(-c3ccccc3)cc3c2CCC(C)C3)cc1 (stereo not given),.,18µM,.,.,.,.,.,.,.,?,2.7µM,PMP22 prot conf=.
CC(C)c1c(C(=O)Nc2ccccc2)c(-c2ccccc2)c(-c2ccc(F)cc2)n1CC[C@H](O)C[C@@H](O)CC(=O)O,/,/,/,.,/,/,/,/,/,/,/,
Cc1nc(-c2cccc(NC(=O)c3cccs3)c2)cs1,/,/,.,/,/,.,/,/,/,/,/,
COc1ccc(N2CCN(S(=O)(=O)CCNC(=O)Cc3ccc(-c4ccccc4)cc3)CC2)cc1,.,10µM,.,.,.,.,.,.,.,.,.,
NC(=O)c1ncn([C@@H]2O[C@H](CO)[C@@H](O)[C@@H]2O)c1N,/,/,/,.,/,/,/,/,/,/,/,
CCCCC(CC)CNC(=O)c1ccc2c(=O)n(Cc3ccc(OC)cc3)c(=O)[nH]c2c1 (stereo not given),.,12µM,.,.,.,.,.,.,.,.,?,
O=c1ccn([C@@H]2O[C@H](CO)[C@H](O)[C@H]2O)c(=O)[nH]1,/,/,/,.,/,/,/,/,/,/,/,
C[C@]1(CO)CN(c2cc(C(=O)Nc3ccc4c(c3)-c3c(c(C(N)=O)nn3-c3ccc(F)cc3)CC4)c(Cl)cn2)C[C@@]1(C)CO,/,/,/,.,/,/,/,/,/,/,/,
N#Cc1c(C(F)(F)F)cc(-c2cccs2)nc1SCC(=O)Nc1ccc(Cl)cc1,.,19µM,.,.,?,.,.,.,.,.,?,
Cc1ccc(CS(=O)(=O)c2ncc(Cl)c(C(=O)Nc3nc4ccc(F)cc4s3)n2)cc1,?,5.4µM,?,.,.,.,.,?,.,?,16µM,PMP22 prot conf=?
CCN1CCN(c2cc(C)c3cc(NC(=O)c4cc(OC)c(OC)c(OC)c4)ccc3n2)CC1,.,.,.,.,?,.,/,/,/,/,/,
Cc1c(O)cccc1C(=O)N[C@@H](CSc1ccccc1)[C@H](O)CN1C[C@H]2CCCC[C@@H]2C[C@@H]1C(=O)NC(C)(C)C,/,/,/,.,/,/,/,/,/,/,/,
Cc1ccc(CNC(=O)c2c[nH]n3c(=O)c(Cc4ccc(Cl)cc4)c(C)nc23)cc1,.,.,?,.,.,?,/,/,/,/,/,
CCOC(=O)C1CCN(c2nc(-c3ccc(Br)cc3)nc3ccccc23)CC1,?,15µM,.,.,.,.,.,.,.,.,.,
Cc1ccc(Cl)cc1N1CCN(C(=O)c2ccc(C)c(-n3c(C)nc4cccnc43)c2)CC1,?,19µM,.,.,.,.,22µM,19µM,.,.,?,
N#Cc1c(NC(=O)c2cccc3ccccc23)sc2c1CCCC2,/,/,/,.,/,/,/,/,/,/,/,
CCOC(=O)c1cc2c(=O)n3ccccc3nc2n(CC2CCCO2)c1=NC(=O)c1cccc(C(F)(F)F)c1 (stereo not given),.,4.9µM,.,.,.,.,.,?,.,.,?,
CCc1ccc(NC(=O)CSC2=Nc3ccccc3C3=NC(CCC(=O)NCc4ccccc4)C(=O)N23)cc1 (stereo not given),.,.,.,.,.,.,/,/,/,/,/,
COc1ccc(-c2noc(CSc3nnc(C)n3-c3ccc(C)cc3)n2)cc1OC,.,12µM,.,.,.,.,22µM,14µM,.,?,.,
Nc1ncnc2c1c(-c1cccc(OCc3ccccc3)c1)cn2C1CC(CN2CCC2)C1 (stereo not given),/,/,/,.,/,/,/,/,/,/,/,
COC(=O)c1ccccc1NC(=O)c1nc(S(=O)(=O)Cc2cccc(C)c2)ncc1Cl,?,5.3µM,.,.,.,.,.,3.9µM,.,?,7.3µM,PMP22 prot conf=.
SMILES,S16 F2sN tox,PMP22 txn,p53null 39C kill,OvCa metastasis,mTORC1 inh,p53null 32C tox,NLuc sat counter,NLuc Km ctr,FLuc ctr PMP22,S16 viab conf,PMP22 txn conf,others
Cc1ccc(-n2c(=O)c3ccc(C(=O)NCc4ccco4)cc3n(Cc3ccccc3Cl)c2=O)cc1,.,.,.,.,.,.,/,/,/,/,/,
Cc1c(Cl)cccc1NC(=O)Cn1c(=O)n(Cc2ccco2)c(=O)c2sc3ccccc3c21,.,13µM,.,.,.,.,.,.,.,.,15µM,
COc1ccc(Cn2c(SCC(N)=O)nc3c(sc4ccccc43)c2=O)cc1,?,12µM,.,.,.,.,.,.,.,27µM,?,
Cc1cc(Nc2ccc(C(C)C)cc2)nc(-n2nc(C)cc2C)n1,?,?,.,.,.,.,/,/,/,/,/,
CCC1CCCCN1CCCNC(=O)c1ccc2c(c1)N(Cc1ccccc1F)C(=O)c1ccccc1S2(=O)=O (stereo not given),?,8.9µM,?,.,?,.,.,.,.,?,?,
O=C(NCCC1=CCCCC1)c1ccc2c(c1)N(Cc1ccccc1)C(=O)c1ccccc1S2=O (stereo not given),.,13µM,.,.,.,.,.,.,.,.,.,
